The values below come from PubChem BioAssay.

Values without a mark were called inactive. Active and inactive are the calls of the source.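 The calls were made as follows: active = z-score of at least 1.8 in each of two replicates, scored against plate mean and spread of sample wells; inactive = the rest.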

The experiment is described as follows: viability rescue of complex I mutant cybrids, primary screen, cell-based, galactose medium, ATP luminescence (AID 1645843).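 Also: positive z means more ATP and so rescue of galactose-driven cybrid death.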 As to conditions: complex I mutant cybrid cells, 72 h, active compounds read high.
Turning to `Cc1cc(CN(C)Cc2ccc(-c3nc(C)c(C)c(=O)[nH]3)cc2)ccn1`, the z-score is -0.52.

Consider `CCC(CC)C(=O)N1CCC(n2cc(C(C)(C)O)nn2)CC1`, for which the z-score was 0.875.

Turning to `Cc1nsc(NC(=O)N2CCCC(C)(CO)C2)n1` (stereo unspecified), the z-score was -0.515.

As for `Cn1cc(C(=O)N2CCc3[nH]nc(-c4ccccc4F)c3C2)c2ccccc21`, the z-score was -0.945.

For the compound `C=C1C(C)(C)[C@H]2CC[C@]1(C(=O)N1CCC(n3cc(CC(C)C)nn3)CC1)C2`, the z-score was -0.52.

For `COc1nccnc1-c1cccc(-n2cccn2)c1`, the z-score was -0.545.

For `CC(C)c1ncc(-c2cc(C(=O)N3CCC(C)(C)C3)c3ccccc3n2)cn1`, the z-score was 2.19 (active).

For the compound `Cc1ccc2c(C(=O)N3CCCC3)cc(-c3cnn(C(C)C)c3)nc2c1`, the z-score was -0.36.

In the case of `COc1ccc(C(=O)N2CCNC(=O)C2Cc2ccccc2)cc1F` (stereo unspecified), the z-score is -0.505.

Take `Cc1sc2ncnc(N3CCC(Cn4cc(C(C)(C)N)nn4)CC3)c2c1C`: the z-score was -0.55.

As for `O=C(Cn1ccc(-c2cccnc2)n1)Nc1ccnn1Cc1cccs1`, the z-score was -0.545.

As to `CC(C)CN1CCN(Cc2ccco2)C(CCO)C1` (stereo unspecified), the z-score is -0.595.

Take `Cc1c(C(=O)N2CCSCC2)c(-c2ccccc2)nn1-c1ccccc1`: the z-score was 1.96.

`COc1ccc(OC)c(-c2ccc3nc(C)ccc3c2)c1`: the z-score was -1.14.

`Cc1nnc2ccc3nnc(-c4cc(Cl)ccc4OC(C)C)n3n12`: the z-score is -0.5.

As to `COc1ccccc1C(=O)N1CCN(C(=O)c2nc3ccccc3c(=O)[nH]2)CC1`, the z-score was 0.365.
